# Screening results from PubChem.
# FLuc modulator: qHTS profiling assay for firefly luciferase inhibitor/activator using purifed enzyme and Km concentrations of substrates (counterscreen for miR-21 project). purified FLuc, Km substrates, luminescence inhibition. Potency, µM (highest dose often 57.5 µM), for the others: top-dose activity change, negative = inhibition, usual class: inhibitors. actives 6.9% (n = 360,000). AID 588342, 2011;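 note: plate controls were vehicle for no effect and reference inhibitor for full effect; nearly all actives have a fitted effect of over 55% in size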
# Target sequence (P08659 whole entry, looked up): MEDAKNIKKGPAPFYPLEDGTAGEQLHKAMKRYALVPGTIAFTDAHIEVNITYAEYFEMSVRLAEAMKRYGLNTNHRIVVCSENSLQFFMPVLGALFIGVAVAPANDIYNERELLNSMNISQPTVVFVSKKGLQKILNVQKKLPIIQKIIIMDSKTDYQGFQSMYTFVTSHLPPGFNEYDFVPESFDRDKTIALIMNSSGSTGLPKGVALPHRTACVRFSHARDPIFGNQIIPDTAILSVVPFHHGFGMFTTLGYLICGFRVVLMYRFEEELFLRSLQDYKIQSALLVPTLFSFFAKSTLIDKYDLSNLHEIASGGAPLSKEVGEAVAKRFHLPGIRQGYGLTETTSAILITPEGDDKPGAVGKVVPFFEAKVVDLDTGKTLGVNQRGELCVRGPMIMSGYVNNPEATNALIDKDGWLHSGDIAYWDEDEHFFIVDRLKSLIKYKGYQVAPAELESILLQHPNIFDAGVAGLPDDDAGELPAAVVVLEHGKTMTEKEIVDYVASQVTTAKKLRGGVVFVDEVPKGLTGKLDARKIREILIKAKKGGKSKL
#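 Biochemical qHTS of compounds, final roughly 60 µM downward over six points, against 10 nM purified firefly luciferase using Km concentrations of substrates (10 uM D-luciferin, 10 uM ATP) in Tris acetate pH 7.5 buffer; luminescence output.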
# NPC1 prom act: qHTS Assay for NPC1 Promoter Activators; actives 2.4% (n = 320,000); AID 485313, 2010; Huh7 NPC1 promoter luciferase reporter, 24 h; Potency, µM (highest dose often 9.22 µM), inactives show at the highest dose activation, actives largely listed as activators; note: % of control where 0% means no effect; nearly all actives have a fitted effect of over 60% in size
#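 Luciferase expression driven by the NPC1 promoter was measured in stably transfected Huh7 cells after a 24 h compound incubation, using a luciferase reagent and a luminescence read.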
# ELG1 DNA repair: qHTS screen for small molecules that inhibit ELG1-dependent DNA repair in human embryonic kidney (HEK293T) cells expressing luciferase-tagged ELG1. Potency, µM (highest dose often 46.1 µM), inactives show at the highest dose activity change, negative = inhibition, hits mostly inhibitors. HEK293T ELG1-luciferase reporter, luminescence, 16 h; DNA damage induced by 5-fluorouridine. actives 2.3% (n = 330,000); note: % is set by controls: 0 for no effect and ±100 for the full control effect; nearly all actives have a fitted effect of over 55% in size
#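 5-Fluorouridine DNA damage + compound/DMSO, 2,000 cells/well, 16 h, 37 °C/5% CO2. ONE-Glo, 30 min RT, luminescence. Readout = decrease in reporter signal.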
# SMN2 splice enh: qHTS Assay for Enhancers of SMN2 Splice Variant Expression; HEK293 SMN2-luciferase splicing reporter, luminescence, 30-36 h; Potency, µM (titrated, usually from 46.1 µM), for the others: at the highest dose activity change, positive = activation, hits mostly activators; actives 2.8% (n = 210,000); AID 1458, 2008; note: % of control where 0% means no effect; nearly all actives have a fitted effect of over 55% in size
#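 HEK293 cells carry an SMN2 minigene-luciferase reporter in which exon 7 inclusion puts luciferase in frame. Cells were seeded at 2000 cells/well, attached for 10-12 hours, then exposed to compounds for 30-36 hours at 37C before ONE-Glo luminescence.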
# Rab9 promoter act: qHTS Assay for Rab9 Promoter Activators; Huh7 Rab9 promoter-luciferase reporter, luminescence, 24 h; Potency, µM (titrated, usually from 9.22 µM), without a hit: at the top dose activation, negative = inhibition, most hits filed as activators; actives 2.8% (n = 320,000); AID 485297, 2010; note: % of control where 0% means no effect; nearly all actives have a fitted effect of over 60% in size
#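 Stable Rab9-luc Huh7, 1500 cells/well, 2 h settle; cmpd in DMSO, 24 h, 37 °C/5% CO2; luciferase reagent 10 min RT; luminescence.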
# ELG1 genotoxic: qHTS screen for small molecules that induce genotoxicity in human embryonic kidney (HEK293T) cells expressing luciferase-tagged ELG1; Potency, µM (titrated, usually from 46 µM), for inactives: top-dose activity change, positive = activation, most hits filed as activators; actives 1.3% (n = 330,000); HEK293T ELG1-luciferase reporter, luminescence, 16 h; note: % of control where 0% means no effect; nearly all actives have a fitted effect of over 60% in size
#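 16 hr compound incubation (37 °C, 5% CO2) of HEK293T cells carrying luciferase-tagged ELG1; luciferase then measured by ONE-Glo luminescence after 30 min at RT.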
# An asterisk follows results filed as active; ? = inconclusive; · = no result shown; [ ] = remark or other dose. Shown are actives, neighbours in structure and some others; about 9.2% of the full set was active somewhere. Calls come from the whole dose curve; as a rule, active = well fitted curve in the direction sought with a large enough effect; inconclusive = small, poorly fitted or top-dose-only effect, or another doubt; inactive = no such curve, though single readings can be large; an effect the other way counts as inactive or inconclusive. Potency is the fitted concentration of half-maximal effect.
SMILES,FLuc modulator,NPC1 prom act,ELG1 DNA repair,SMN2 splice enh,Rab9 promoter act,ELG1 genotoxic
CCOc1ccc(C(CC(=O)O)NC(=O)c2sc3ccccc3c2Cl)cc1 (stereo not given),0%,1%,4%,-6%,2%,3%
O=[N+]([O-])c1cccnc1NCCNc1ncc(C(F)(F)F)cc1Cl,11µM*,3.5µM*,?,13µM*,2.2µM*,?
Cn1nccc1C(=O)N/N=C/c1c(O)ccc2ccccc12,?,-29%,?,·,-42%,?
C/C(=N\Nc1cccc2cccnc12)c1ccc(C)cc1,2.7µM*,?,?,16µM*,?,?
CCc1ccc(CNC(=O)C2CCN(c3nnc(-n4c(C)ccc4C)s3)CC2)cc1,-11%,·,·,-8%,·,·
O=C(CSc1ccc2ccccc2c1)Nc1nc2ccccc2[nH]1,3%,-3%,14%,·,-9%,15%
CC(Oc1ccc(F)cc1F)C(=O)NNC(=S)NCC1CCCO1 (stereo not given),-1%,0%,-11%,·,0%,2%
COCCC(=O)N1CCC(Oc2ccc(C(=O)NCCc3ccccn3)cc2)CC1,-2%,-5%,0%,·,3%,0%
Cc1cc(C2=NNC(=NCc3ccccc3)SC2)c(C)n1-c1c(C)n(C)n(-c2ccccc2)c1=O,5%,-1%,-14%,-1%,-1%,3%
CCn1cnc2c(Nc3cc(F)cc(F)c3)nc(C#N)nc21,1%,16%,?,·,-7%,2%
O=C(N/N=C/c1ccccc1)c1ccc(-c2ccccc2)cc1,-17%,15%,14%,·,?,5%
COCCNC(=O)c1cc2sccc2n1C,-4%,-5%,3%,·,-3%,4%
Clc1ccc(-c2nsc(N3CCOCC3)n2)c(Cl)c1,4.3µM*,0.79µM*,?,·,1µM*,3.3µM*
COc1ccc(C(=O)Nc2nc(CC(=O)NCc3ccc(F)cc3)cs2)cc1,?,24%,?,·,?,-9%
Cn1ccc(C(=O)NC(=S)Nc2ccc([N+](=O)[O-])cc2O)n1,12µM*,2.2µM*,?,·,2.8µM*,12µM*
N#C/C(=C\c1ccccc1)C(=O)Nc1nncs1,19µM*,-2%,14%,·,9%,0%
CCOc1ccc(CCNC(=O)c2ccc(-c3nc(COc4ccc(C)cc4)c(C)o3)cc2)cc1,-3%,·,·,1%,·,·
CC(C)C(=O)Nc1ccc(-c2csc(-c3ccccc3)n2)cc1,?,2.2µM*,?,?,?,22%
Cn1nc(/C=C/c2ccccc2)ccc1=O,?,16%,?,13µM*,3.2µM*,?
COc1ccc(S(=O)(=O)Nc2ccc(C)cn2)cc1,6%,1%,-1%,·,0%,1%
O=C(CNC(=O)C1CCCCC1)Nc1ccc(F)c(Cl)c1,2%,-8%,-4%,18µM*,-1%,0%
Cc1noc(/C=C/Nc2ccc(F)cc2F)c1[N+](=O)[O-],2.1µM*,?,?,4µM*,1.4µM*,16µM*
C=CCN=c1scc(-c2ccco2)n1/N=C/c1ccc(O)c(O)c1O,4.8µM*,20%,?,·,?,?
O=C(Nc1ccc2oc(-c3cccc(F)c3)nc2c1)c1ccccc1F,-14%,?,?,-3%,?,21µM*
COc1ccc(-c2nnc(SCC(=O)N3CCOCC3)o2)cc1OC,-2%,-2%,-1%,12%,-2%,-1%
SMILES,FLuc modulator,NPC1 prom act,ELG1 DNA repair,SMN2 splice enh,Rab9 promoter act,ELG1 genotoxic
CCn1cc(S(=O)(=O)Nc2ccc(Cl)cc2F)cn1,2%,-2%,21%,·,0%,-3%
COc1ccc2c(c1)C1=NN(/C(C)=C/C(C)=O)C(c3ccc(F)cc3)C1CC2 (stereo not given),27µM*,25%,?,8%,19%,?
CCc1ccc2nc(SCC(=O)N3CC(=O)Nc4ccccc43)c(C#N)cc2c1,-1%,-11%,?,26%,-5%,10%
COc1cccc(CNC(=O)c2cc3c(C)nc4ccccc4c3o2)c1,3%,1%,?,-56%,-6%,-13%
Cc1ccc(NC(=O)c2ccc(N(Cc3ccccc3)S(C)(=O)=O)cc2)cc1,-10%,·,·,1%,·,·
CCc1ccc(NC(=O)c2ccccc2NC(=O)C2CCCO2)cc1 (stereo not given),17µM*,3.5µM*,?,13µM*,3.5µM*,12µM*
CCc1nnc(NC(=O)CSc2ncc(-c3ccccc3)n2C)s1,?,7%,?,-19%,29%,18µM*
Cc1ccc(NC(=S)c2ccccc2)cc1,4.8µM*,?,?,0%[1.84 µM],2.5µM*,?
CC(C)(C)c1ccc(NC(=O)Nc2ccc(F)cc2)cc1,2.4µM*,1.8µM*,?,13µM*,2.5µM*,?
CC(C)Oc1cccc(C(=O)C2CCCN(C(=O)CCc3cnn(C)c3)C2)c1 (stereo not given),?,?,?,·,3.5µM*,?
Cc1cc(C(=O)CSc2nnc(C3CC3)n2C2CC2)c(C)n1C(C)C,12µM*,6%,?,·,5%,4%
